These results are taken from PubChem BioAssay (NCI).

The panel holds about 83,000 compounds, 20% with a hit somewhere; the sample as a whole holds those more often.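 Cell lines were cultured in 96-well plates, exposed to a single compound concentration, and assessed for percent growth 48 hours later.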 A number with no mark means an inactive call. Calls of active or inactive are those of the source. Rule for the calls: active = growth percent below 10; inactive = the rest.

Some test systems named below: SR leukemia; OVCAR-8 ovarian; OVCAR-5 ovarian; SK-OV-3 ovarian; IGROV1 ovarian; OVCAR-3 ovarian; HS 578T breast; NCI/ADR-RES ovarian; T-47D breast; BT-549 breast; MDA-MB-435 melanoma; SW-620 colon; MCF7 breast; HCT-116 colon; HCC-2998 colon; KM12 colon; OVCAR-4 ovarian; RPMI-8226 leukemia.
What all share (assay): NCI-60 one-dose screen, 48 h (100 = growth as untreated, 0 = no growth, -100 = all killed)
Settings in all cases: 10 µM unless noted

Regarding `CCCCNC(=O)c1ccc2c(c1)nc(-c1ccccc1)n2C1CCCCC1`, the growth with SR leukemia was 69.2%; in the test with OVCAR-8 ovarian, 102%; with OVCAR-5 ovarian it was 102%; in the test with SK-OV-3 ovarian it was 48.4%; in the test on IGROV1 ovarian, 109%; in the test with OVCAR-3 ovarian, 115%. In addition, the growth is 110% in the test on HS 578T breast; 98% in the test on NCI/ADR-RES ovarian; 88.1% in the test on T-47D breast; 99.7% with BT-549 breast; 99.9% in the test on MDA-MB-435 melanoma; 107% in the test with SW-620 colon. Further, the growth in the test on MCF7 breast is 82.1%; with HCT-116 colon it was 93.1%; in the test on HCC-2998 colon it was 102%; in the test on KM12 colon it was 88.4%.

In the case of `COc1cc(C=Nc2oc(-c3ccccc3)c(-c3ccccc3)c2C#N)cc(CN2CCCC2)c1O`, the growth was 80.9% in the test on SR leukemia; 107% in the test on OVCAR-8 ovarian; 102% with OVCAR-5 ovarian; 111% in the test with SK-OV-3 ovarian; 92% in the test with IGROV1 ovarian; 105% in the test with OVCAR-3 ovarian. The growth with HS 578T breast was 90.2%; with NCI/ADR-RES ovarian, 104%; in the test with T-47D breast it was 85.7%; in the test on BT-549 breast, 109%; in the test on MDA-MB-435 melanoma it was 104%; with SW-620 colon, 95.9%. Also, the growth with MCF7 breast is 96.4%; in the test with HCT-116 colon, 95.4%; with HCC-2998 colon, 111%; in the test on KM12 colon it was 102%.

With `CS(=O)(=O)Nc1cc(-c2ccc3ncnc(Nc4ccc5c(cnn5Cc5ccncc5)c4)c3c2)cnc1Cl`, the growth with SR leukemia is 44.6%; in the test on OVCAR-8 ovarian, 82.5%; in the test on OVCAR-5 ovarian, 59%; with OVCAR-4 ovarian it was 84.8%; in the test with SK-OV-3 ovarian, 54.9%; in the test with IGROV1 ovarian, 0.593% (active). For the same molecule, the growth is 37% in the test with OVCAR-3 ovarian; -6.14% (active) with HS 578T breast; 88.2% in the test on NCI/ADR-RES ovarian; 2.48% (active) in the test on T-47D breast; 16.1% in the test with BT-549 breast; 63.2% with MDA-MB-435 melanoma. Moreover, the growth is 68.6% in the test on SW-620 colon; 31.3% in the test on MCF7 breast; 75.2% with HCT-116 colon; 73.7% in the test on HCC-2998 colon; 93.4% in the test on KM12 colon.

In the case of `Fc1cccc(CNc2c3ccccc3nc3ccccc23)c1`, the growth with SR leukemia was 19.1%; with OVCAR-8 ovarian, 36%; with OVCAR-5 ovarian, 43.8%; in the test with OVCAR-4 ovarian, 30.5%; with SK-OV-3 ovarian it was 51.1%; in the test on IGROV1 ovarian, 25.6%. In addition, the growth is 67% with OVCAR-3 ovarian; 63.9% with HS 578T breast; 30.1% with NCI/ADR-RES ovarian; 42.7% in the test with T-47D breast; 77.1% with BT-549 breast; 48.9% in the test with MDA-MB-435 melanoma. Moreover, the growth was 22% with SW-620 colon; 7.9% (active) in the test on MCF7 breast; 13.4% in the test with HCT-116 colon; 29.9% in the test with HCC-2998 colon; 48.6% with KM12 colon.

Consider `O=C1CCC(C(=O)N/N=C/c2cc(F)ccc2F)N1` (configuration not stated), for which the growth with SR leukemia was 109%; in the test on OVCAR-8 ovarian it was 101%; with OVCAR-5 ovarian, 106%; in the test with OVCAR-4 ovarian it was 97.6%; in the test with SK-OV-3 ovarian, 108%; in the test on IGROV1 ovarian, 102%. The growth is 102% with OVCAR-3 ovarian; 99.1% in the test on HS 578T breast; 106% in the test with NCI/ADR-RES ovarian; 97.2% in the test with T-47D breast; 103% in the test with BT-549 breast; 100% in the test with MDA-MB-435 melanoma. The growth with SW-620 colon was 106%; in the test on MCF7 breast it was 93.4%; in the test with HCT-116 colon, 103%; in the test with HCC-2998 colon, 107%; in the test on KM12 colon it was 104%.

As for `c1cc(OCCN2CCCCC2)ccc1CNc1ccc2nc(CCC3CCCCC3)[nH]c2c1`, the growth in the test on SR leukemia is 12.5%; with OVCAR-8 ovarian, 36.6%; in the test on OVCAR-5 ovarian it was 60.2%; in the test with OVCAR-4 ovarian, 49.5%; in the test with SK-OV-3 ovarian, 86.1%; in the test with IGROV1 ovarian, 42.3%. Also, the growth is 48.4% with OVCAR-3 ovarian; 45.8% with HS 578T breast; 63.8% in the test with NCI/ADR-RES ovarian; -29.6% (active) in the test with T-47D breast; 73.6% in the test on BT-549 breast; 2.97% (active) in the test with SW-620 colon. The growth with MCF7 breast is -3.08% (active); in the test with HCT-116 colon, 12.9%; in the test on HCC-2998 colon it was -13.5% (active); in the test on KM12 colon, 43%.

For `CCCC(O)Cn1ncc(C(=O)OCC)c1NC(=O)NCc1cccc(C(F)(F)F)c1` (configuration not stated), the growth is 76.1% in the test on SR leukemia; 102% in the test on OVCAR-8 ovarian; 107% in the test with OVCAR-5 ovarian; 104% in the test on OVCAR-4 ovarian; 84.8% in the test with SK-OV-3 ovarian; 83.8% in the test on IGROV1 ovarian. The growth in the test with OVCAR-3 ovarian is 100%; in the test on HS 578T breast, 107%; in the test on NCI/ADR-RES ovarian, 86.4%; with T-47D breast, 73.2%; in the test with BT-549 breast it was 77.8%; in the test on MDA-MB-435 melanoma it was 103%. Further, the growth is 106% in the test with SW-620 colon; 97.6% with MCF7 breast; 61.4% in the test on HCT-116 colon; 85.3% in the test on HCC-2998 colon; 103% in the test on KM12 colon.

As for `CC(C)c1ccc2c(c1)CC[C@H]1[C@](C)(C(=O)OCC#CCN3CCCC3)CCC[C@]21C`, the growth was 52.5% in the test with SR leukemia; 47.5% with RPMI-8226 leukemia; 85.8% in the test with OVCAR-5 ovarian; 88.4% in the test on SK-OV-3 ovarian; 90.5% in the test with IGROV1 ovarian; 77.6% with OVCAR-3 ovarian. Further, the growth is 87.6% in the test with HS 578T breast; 82.2% with NCI/ADR-RES ovarian; 63.4% with T-47D breast; 93.4% in the test on BT-549 breast; 82.9% with MDA-MB-435 melanoma; 84.6% in the test with SW-620 colon. For the same molecule, the growth in the test on MCF7 breast was 73.9%; in the test with HCT-116 colon, 48.5%; with HCC-2998 colon, 86.9%; in the test with KM12 colon, 81.4%.

Turning to `CCN1CCN(CCNc2nccc(-c3c(-c4ccc(F)c(O)c4)nc4occn34)n2)S1(=O)=O`, the growth with SR leukemia was 29.5%; in the test on OVCAR-8 ovarian, 11.7%; in the test on OVCAR-5 ovarian, 102%; in the test with OVCAR-4 ovarian, 19.8%; in the test with SK-OV-3 ovarian, 54%; with IGROV1 ovarian, 44.2%. Besides, the growth in the test with OVCAR-3 ovarian was 39.4%; with HS 578T breast it was 42.6%; in the test with T-47D breast, -1.77% (active); with BT-549 breast it was 21.2%; with MDA-MB-435 melanoma it was 10.1%; in the test with SW-620 colon it was 44.1%. For the same molecule, the growth in the test on MCF7 breast is 17.7%; in the test with HCT-116 colon, 16.3%; with HCC-2998 colon, 57.3%; in the test on KM12 colon, 13.7%.

For `O=C(C[C@]1(O)C(=O)Nc2ccc(Br)cc21)c1ccco1`, the growth in the test with SR leukemia was 97.9%; with OVCAR-8 ovarian, 98.2%; in the test on OVCAR-5 ovarian, 106%; with OVCAR-4 ovarian, 104%; with SK-OV-3 ovarian, 95.2%; in the test with IGROV1 ovarian, 92.7%. Besides, the growth with OVCAR-3 ovarian is 102%; in the test with HS 578T breast, 102%; in the test on NCI/ADR-RES ovarian, 100%; with BT-549 breast, 109%; in the test on MDA-MB-435 melanoma, 112%; in the test on SW-620 colon, 95.5%. Further, the growth in the test on MCF7 breast is 94.2%; in the test on HCT-116 colon, 105%; with HCC-2998 colon, 115%; with KM12 colon, 101%.

For the molecule `Nc1nc(C(=O)N/N=C/c2ccc(F)cc2)nn1-c1ccc(S(N)(=O)=O)cc1`, the growth in the test with OVCAR-5 ovarian was 104%; in the test with OVCAR-4 ovarian it was 98.4%; in the test with SK-OV-3 ovarian, 105%; in the test with IGROV1 ovarian it was 91.5%; with OVCAR-3 ovarian, 102%; in the test with HS 578T breast, 101%. Also, the growth in the test on NCI/ADR-RES ovarian was 98.3%; in the test with T-47D breast it was 99.3%; with BT-549 breast, 114%; in the test on MDA-MB-435 melanoma it was 100%; in the test with SW-620 colon, 99.2%; with MCF7 breast, 98.8%. The growth was 101% with HCT-116 colon, 107% in the test on HCC-2998 colon and 96.7% in the test on KM12 colon.

With `COc1ccc(C(c2cc(OC)c(OC)c(OC)c2)N2CCCCC2)cc1` (configuration not stated), the growth was 51.2% in the test on RPMI-8226 leukemia; 69.6% with OVCAR-5 ovarian; 69.2% with OVCAR-4 ovarian; 16.7% in the test on SK-OV-3 ovarian; 47.1% in the test on IGROV1 ovarian; 8.29% (active) in the test with OVCAR-3 ovarian. Besides, the growth with HS 578T breast was 16.6%; in the test with NCI/ADR-RES ovarian it was 24%; with T-47D breast it was 33.6%; with BT-549 breast, 49.7%; in the test on MDA-MB-435 melanoma, -21.8% (active); in the test on SW-620 colon it was 14.5%. Moreover, the growth is 23.6% in the test with MCF7 breast, 29.1% in the test with HCT-116 colon, 79.6% in the test on HCC-2998 colon and 30.2% with KM12 colon.

Turning to `CC1SC(c2ccccc2O)N(NC(=O)CCC(=O)c2nc3ncccc3[nH]2)C1=O` (configuration not stated), the growth with RPMI-8226 leukemia was 93.1%; in the test with OVCAR-8 ovarian it was 97%; in the test on OVCAR-5 ovarian, 107%; in the test with OVCAR-4 ovarian it was 92.8%; in the test on SK-OV-3 ovarian it was 92.3%; with IGROV1 ovarian, 70.1%. For the same molecule, the growth in the test on OVCAR-3 ovarian is 97%; in the test with HS 578T breast, 90.2%; in the test on NCI/ADR-RES ovarian, 89.6%; in the test on T-47D breast, 93.6%; with BT-549 breast it was 122%; in the test with MDA-MB-435 melanoma, 102%. For the same molecule, the growth with SW-620 colon is 92.6%; in the test on MCF7 breast, 98.7%; with HCT-116 colon, 91.2%; in the test with HCC-2998 colon, 92.9%; with KM12 colon it was 95.2%.
